Hit rate of the full screen: of about 330,000 compounds, about 1,900 (0.58%) were called active. About 4% were inconclusive and are not listed. Not all results are given here. Entries with a potency or affinity are not part of this list. Unmarked numbers belong to inactive results. Cut-off read from the data, not from the text of the source: inconclusive = inhibition above about 70% without an active follow-up result; inactive = below that.
Assay: M. tuberculosis growth inhibition, HTS (AID 449762);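 note: bacterial growth assessed after seven days of incubation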
Details: M. tuberculosis H37Rv growth inhibition, 7H9 media; at 25 µM; active compounds read high

| SMILES | inhibition |
| --- | --- |
| Cc1ccccc1NS(=O)(=O)c1ccc(C(=O)N2CCN(c3ccccc3O)CC2)cc1 | 4.31% |
| Cc1cccc(NS(=O)(=O)c2ccc(C(=O)N3CCCC3)cc2)c1C | -8.71% |
| OC(COCc1ccc(Cl)cc1)CN1CCCCC1 (centres undefined) | 1.29% |
| C=CCNC(=O)/C(C#N)=C\c1cc(Cl)c(OCC)c(OC)c1 | 7.41% |
| COc1cccc(CN(C)C(=O)CSCC(=O)Nc2cccc(C)c2)c1OC | -5.41% |
| CC(C)C(=O)N=c1sc2cc(F)cc(F)c2n1C | -9.4% |
| O=C(NCc1cccs1)c1cccc(Nc2nc3ccc(Br)cc3[nH]2)c1 | -11% |
| O=C(NCC1CC1)c1ccc(Nc2nc3ccc(Br)cc3[nH]2)cc1 | -0.43% |
| CC(=O)Oc1ccc(-c2cccc(C(=O)NCCO)c2)cc1 | -0.93% |
| O=S(=O)(NC1CCCCC1Nc1ccccc1)c1ccccc1 (centres undefined) | -7.27% |
| O=C(CN(c1ccc(F)cc1)S(=O)(=O)c1ccc2c(c1)OCCO2)N1CCOCC1 | 1.58% |
| CCCCCC(=O)NCc1c(C(F)(F)F)nn(C)c1N1CCOCC1 | -1.96% |
| O=C(CN1CCNC(=O)C1)NCCc1ccc(Cl)cc1Cl | -0.1% |
| O=C(C[N+]12CCN(CC1)CC2)NCCc1ccc(Cl)cc1Cl | -3.14% |
| COc1ccc(OC)c(NC(=O)c2cccnc2Sc2cc(C)ccc2C)c1 | 8.29% |
| CC(C)(C)c1ccccc1OCCOCCNCc1ccccc1 | 2.6% |
| Cc1ccc(S(=O)(=O)n2ccc3c(OCCOCCSCC(NC(=O)OC(C)(C)C)C(=O)O)cccc32)cc1 (centres undefined) | 0.6% |
| O=C(CSc1nc2ccccc2[nH]1)Nc1ccc2[nH]c(=O)[nH]c2c1 | 8.79% |
| CC(=O)Nc1ccc(NC(=O)CSc2ncnc3sc(C)c(C)c23)cc1 | -0.3% |
| CNc1nc(-c2ccc3c(c2)CCN3C(=O)c2ccccc2F)c(C)s1 | 9.7% |
| O=C1/C(=C/c2ccccn2)SC(=S)N1NS(=O)(=O)c1ccccc1 | 5.72% |
| CCC(=O)NCCCCCCNC(=O)CC | 0.18% |
| CCC(=O)NCCCCCCCCCNC(=O)CC | -4.93% |
| C=CCn1c(SCC(=O)Nc2ccccc2F)nnc1C(C)NC(=O)c1ccccc1F (centres undefined) | -12.4% |

| SMILES | inhibition |
| --- | --- |
| Cc1ccc(-c2c(C)n([O-])c3c([n+]2=O)CCCCC3)cc1 | -3.38% |
| CC(C)C[C@H](NC(=O)OC(C)(C)C)c1nnc(SCc2ccccc2)o1 | -3.57% |
| CCCCSc1nnc([C@H](CC(C)C)NC(=O)OC(C)(C)C)o1 | -2.58% |
| COc1ccc(C)cc1S(=O)(=O)NCc1cccs1 | 1.39% |
| O=C(NCCc1ccc(Cl)cc1)c1ccc(OCC2CCCO2)cc1 (centres undefined) | 5.17% |
| O=C(NC1CCCCC1)N1CCN(Cc2nc3ccccc3c(=O)[nH]2)CC1 | -4.69% |
| CC(=O)Nc1ccc(NC(=S)NC(=O)C2CCCC2)cc1 | -8.34% |
| COc1ccc(NC(=S)NC(=O)C2CCC2)cc1 | -0.22% |
| Cn1nc(C(F)(F)F)c(C(=O)Nc2ccc(F)cc2F)c1Sc1ccc(Cl)cc1 | -9.99% |
| COc1cc(-c2ccc3oc(-c4ccsc4)cc3c2)cc(OC)c1OC | 0.64% |
| COc1ccc(-c2ccc3oc(-c4ccsc4)cc(=O)c3c2)cc1F | -0.47% |
| O=C1c2ccccc2C(=O)N1CCc1csc(-c2cccc(F)c2)n1 | 3.85% |
| COC(=O)CC1C(=O)NCCN1C(=O)c1ccccc1 (centres undefined) | -6.14% |
| Brc1cccc2sc(N3CCCC3)nc12 | 6.95% |
| Brc1ccc2nc(N3CCN(c4ccccc4)CC3)sc2c1 | -4.96% |
| COc1ccc(C(=O)Nc2ccccc2C(=O)NCCN2CCOCC2)cc1OC | 4.9% |
| O=C(COC(=O)c1ccc2c(c1)OCCO2)Nc1cccc(S(=O)(=O)N2CCOCC2)c1 | 9.61% |
| COc1ccccc1C(=O)NCc1ccccc1 | 10.8% |
| COc1ccccc1C(=O)NNC(=O)CCC(=O)NCc1ccccc1 | -3.02% |
| COCCNC(=S)N/N=C(\C)c1ccccc1OC | -6.36% |
| C/C(=N\NC(=S)NCc1ccccc1)c1ccc(Br)cc1 | 6.33% |
| CSc1ccccc1NC(=O)Nc1cccc(F)c1 | 1.3% |
| CC(C)(C)N(Cc1ccccc1)C(=O)COC(=O)CNC(=O)c1ccco1 | 5.79% |
| CC(C)C(NC(=O)c1cccs1)C(=O)NC1=NCCS1 (centres undefined) | -3.72% |

| SMILES | inhibition |
| --- | --- |
| COc1cc(OC)cc(C(=O)N[C@H](C(=O)Nc2nc3ccc(S(C)(=O)=O)cc3s2)C(C)C)c1 | 10.5% |
| CCOC(=O)c1csc(NC(=O)c2cc(=O)c3ccccc3o2)n1 | -0.69% |
| CCOC(=O)c1sc(NC(=O)c2cc3ccccc3o2)nc1C | 3.64% |
| COc1cccc(/C=N/Nc2nc(N3CCCC3)nc(N3CCCC3)n2)c1O | 3.67% |
| COc1cc(/C=N/Nc2nc(Nc3ccccc3)nc(-n3nc(C)cc3C)n2)cc(OC)c1OC | 10.6% |
| COc1ccc(NC(=S)N2CCC(N(C)CCN3CCOCC3)CC2)cc1 | 2.62% |
| COc1ccccc1C(=O)NCCC(=O)N1CCN(c2ccccc2O)CC1 | 1.15% |
| CCOc1ccccc1N1CCN(c2ncnc3scc(-c4ccc(OC)cc4)c23)CC1 | -0.51% |
| COc1ccc(-c2nc3scc(-c4ccc(OC)c(OC)c4)c3c(=O)o2)cc1 | 11.9% |
| COc1ccc(-c2csc3nc(-c4ccccc4F)oc(=O)c23)cc1 | -1.39% |
| COc1ccc(-c2csc3ncnc(N4CCN(c5ccccc5Cl)CC4)c23)cc1 | 50.3% |
| CCN(CC)c1ccc(C2C(C(C)=O)C(=O)CC(C)(O)C2C(C)=O)cc1 (centres undefined) | -4.35% |
| C1CN(c2nc3nonc3nc2N2C[C@H]3CC[C@H]2C3)CCS1 | -11% |
| CCNC(=S)N(CCc1c(C)[nH]c2ccccc12)Cc1cccnc1 | -3.56% |
| CN1CCN(C(=O)CCN2C(=O)/C(=C\c3ccccc3F)SC2=S)CC1 | -5.52% |
| COc1ccc(-c2c(C#Cc3ccsc3)c3cc(Br)ccc3n2C)cc1 | 8.44% |
| COc1ccc(C#Cc2c(-c3ccccc3)n(C)c3ccccc23)cc1 | 6.76% |
| COc1cc(CNCc2ccccc2)cc(Cl)c1OC | -0.38% |
| COc1cc(CNCCO)cc(Cl)c1OCc1ccccc1Cl | 1.99% |
| CCN(C(=O)c1cnc2scc(C)n2c1=O)c1ccccc1C | -2.4% |
| COc1ccc(NC(=O)CC(Cc2ccc(Cl)cc2)C(=O)O)cc1 (centres undefined) | 1.62% |
| Cc1cccc(C)c1NC(=O)CN(C)C(=O)c1ccccc1Cc1ccccc1 | 2.81% |
| Cc1cc(C)n2nc(SCC(=O)NC(=O)c3ccccc3Cl)nc2n1 | 1.71% |
| CC(C)(C)c1nn(-c2ccccc2)c2[nH]c(=O)c(CNc3ccc4c(c3)OCCO4)cc12 | 52.8% |

| SMILES | inhibition |
| --- | --- |
| Cc1nn(-c2ccccc2)c2[nH]c(=O)c(CNCc3ccc4c(c3)OCO4)cc12 | -4.36% |
| Cc1ccccc1NC(=O)C1CCN(S(=O)(=O)c2cccc3nonc23)CC1 | 4.17% |
| CCC[C@@H]1C[C@@H](C(=O)N[C@H]([C@@H](C)O)[C@H]2O[C@H](SC)[C@H](O)[C@@H](O)C2O)N(C)C1 (some centres undefined) | 59.1% |
| Cc1ccc(NC(=O)[C@@H](CC(C)C)NC(=O)[C@@H]2Cc3ccccc3CN2)cc1 | 2.07% |
| CCOC(=O)C(C)Sc1ccc2nnc(CCNS(=O)(=O)c3ccc(C)cc3)n2n1 (centres undefined) | 1.94% |
| Cc1cc(C(F)(F)F)cc(NNC(=O)NC(=O)c2ccccc2Cl)n1 | 10.6% |
| COC(CNS(=O)(=O)c1ccc(S(=O)(=O)NC2CC2)cc1)OC | 1.93% |
| Cc1ccc(S(=O)(=O)NNC(=O)Nc2ccc(Cl)cc2)cc1 | 0.2% |
| COc1cc(SC)ccc1C(=O)NCCOc1ccc(Cl)cc1 | 64.9% |
| O=C(Nc1ccc(N2CCN(C(=O)c3ccco3)CC2)cc1)c1ccco1 | -1.95% |
| O=C(Nc1ccc(N2CCN(C(=O)c3ccco3)CC2)cc1)c1ccccc1 | 2.03% |
| NC(=O)CC(NC(=O)Cc1ccc(Br)cc1)c1ccc(NCc2ccccn2)c([N+](=O)[O-])c1 (centres undefined) | 3.35% |
| O=C(CN1C(=O)S/C(=C/c2cc(Br)cs2)C1=O)N1CCOCC1 | 5.49% |
| COCCNC(=O)c1ccccc1NC(=O)CCSc1ccccc1 | -2.26% |
| CCC1CCCCN1Cc1nc2c(c(=O)n(C)c(=O)n2C)n1CCC(C)C (centres undefined) | -0.27% |
| Cc1cccc(-c2oc3ccccc3c2-c2ccc3c(c2)OCO3)c1 | 52.4% |
| COc1ccc(-c2c(-c3cccc(C)c3)oc3ccc(-c4ccc5c(c4)OCO5)cc23)cn1 | -1.67% |
| Cc1c(Cl)c([N+](=O)[O-])nn1CCCC(=O)Nc1ccc(Cl)cc1Cl | 5.86% |
| CC1=NOC(=O)/C1=C\c1ccc(-c2ccc(Br)cc2C(=O)O)o1 | -4.04% |
| CC1=NOC(=O)/C1=C\c1ccc(-c2cccc(Cl)c2)o1 | 60.5% |
| Cc1c(NC(=S)Nc2cccc(Cl)c2)c(=O)n(-c2ccccc2)n1C | 7% |
| Cc1cccc(NC(=O)CN2CCN(C(=O)COc3cccc(Br)c3)CC2)c1C | 1.13% |

Reference: PubChem BioAssay AID449762 (Southern Research Specialized Biocontainment Screening …, 2010)
